According to PubChem BioAssay (NCI):
About 83,000 compounds went through this panel and 20% of them were active in at least one assay; those are over-represented in the sample as a whole.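 Growth was measured after 48 h exposure to one concentration of compound in 96-well plates. Values under 10 count as active.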 Calls of active or inactive are those of the source.

Assays:
Assay in all cases: NCI-60 one-dose screen, 48 h (100 = growth as untreated, 0 = no growth, -100 = all killed)
Conditions in all cases: 10 µM
[1] = test system: DU-145 prostate
[2] = test system: K-562 leukemia
[3] = test system: MALME-3M melanoma
[4] = test system: MDA-MB-231 breast
[5] = test system: RXF 393 renal
[6] = test system: SF-268 CNS
[7] = test system: SF-295 CNS
[8] = test system: SF-539 CNS
[9] = test system: UACC-257 melanoma
[10] = test system: M14 melanoma

Measured: growth

O=C(N/N=C\c1cc(Cl)ccc1O)c1ccncc1
inactive: [1] 48.3% | [2] 39.1% | [3] 80% | [4] 56% | [5] 57.4% | [6] 37.5% | [7] 77.2% | [8] 63.6% | [9] 53.7% | [10] 47.6%

CC1=CC2OC34COC3CC(OC(=O)C(F)(F)F)C4(C)C2(C)CC1 (stereo not given)
inactive: [1] 108% | [2] 120% | [3] 109% | [4] 101% | [5] 93.9% | [6] 103% | [7] 100% | [8] 98.4% | [9] 103% | [10] 96%

Cc1ncc([N+](=O)[O-])n1CCOc1ccc(C(=O)/C=C/c2ccc(C(F)(F)F)cc2)cc1
inactive: [1] 56.4% | [2] 14% | [3] 81.8% | [4] 82.9% | [5] 64.1% | [6] 77.4% | [7] 73.8% | [8] 57.5% | [9] 82.9% | [10] 79.7%

COc1ccc(-c2nsc3c2NC(=O)CC3c2ccc(Cl)cc2)cc1 (stereo not given)
inactive: [1] 98.4% | [2] 66.6% | [3] 78% | [4] 94.9% | [5] 105% | [6] 97.2% | [7] 79.2% | [8] 92.5% | [9] 82.5% | [10] 84.4%

CN(C)CCCN(Cc1ccccc1O)C(=S)Nc1ccc(Cl)cc1
inactive: [1] 121% | [2] 97.5% | [3] 101% | [4] 97% | [5] 93.4% | [6] 102% | [7] 94.7% | [8] 104% | [9] 101% | [10] 108%

FC(F)(F)c1ccc(-c2ncc(-c3ccc(C(F)(F)F)cc3)c(NCc3cc(C(F)(F)F)cc(C(F)(F)F)c3)n2)cc1
inactive: [1] 69.6% | [2] 44.4% | [3] 75.4% | [4] 72.5% | [5] 66.6% | [6] 69.3% | [8] 86.7% | [9] 87.9% | [10] 73.8%
active: [7] 9.91%

O=C1CC(c2cccc(-c3cccnc3)c2)=Nc2ccc(Br)cc2N1
inactive: [1] 65.8% | [2] 54.2% | [3] 40.9% | [4] 43.6% | [5] 40.2% | [6] 44.1% | [7] 48.7% | [8] 55.7% | [9] 38.5% | [10] 37.8%

COc1cc(-c2c(C#N)c(N)n3c(nc4ccccc43)c2C#N)cc(Br)c1OC
active: [3] 7.41% | [5] -9.32%
inactive: [1] 39.1% | [2] 54.6% | [4] 12.6% | [6] 64% | [7] 66% | [8] 41.2% | [9] 54% | [10] 76%

C=CCOc1ccc2c(c1)CC=C1[C@@H]2CC[C@]2(C)C(=O)/C(=N/O)C[C@@H]12
active: [2] 8.09%
inactive: [1] 91.7% | [3] 96.2% | [4] 90.2% | [5] 53.7% | [6] 76.3% | [7] 64.3% | [8] 46.1% | [9] 117% | [10] 79.4%

O=C(COc1ccc(-c2nc3ccccc3[nH]2)cc1)N=Nc1c(O)[nH]c2ccccc12
inactive: [1] 101% | [2] 44.8% | [3] 80.9% | [4] 84.5% | [5] 107% | [6] 98.3% | [7] 102% | [8] 106% | [9] 110% | [10] 116%

COc1ccc(C2C=C(c3ccc(Cl)cc3)N=C3SC=CN32)c(Br)c1 (stereo not given)
inactive: [1] 97% | [2] 66.1% | [3] 106% | [4] 47.7% | [5] 69.8% | [6] 71.2% | [7] 55.6% | [8] 91.1% | [9] 83.2% | [10] 78.6%

O=NN(CC(=O)N/N=C/C=C\c1ccccc1)CC(=O)N/N=C/C=C/c1ccccc1
inactive: [1] 109% | [2] 96.9% | [3] 90.6% | [4] 89.2% | [5] 71.3% | [6] 88% | [7] 106% | [8] 92.3% | [9] 98.8% | [10] 97.5%

CCCCCCCCCCCCCCCCn1cc[n+](C)c1
active: [1] -100% | [3] -73.7% | [4] -93.9% | [5] -66.2% | [6] -23% | [7] -39.5% | [8] -98.6% | [9] -61.1% | [10] -77.4%
inactive: [2] 72.6%

COc1ccc(-c2cc(/C=C3\C(=O)Nc4cc(Cl)ccc43)[nH]n2)cc1
inactive: [1] 26.4% | [2] 13.3% | [3] 29.2% | [4] 54.5% | [6] 36.5% | [9] 62.2% | [10] 35%
active: [5] 9.94% | [7] 1.51% | [8] 4.51%

FC(F)(F)c1ccc(-c2cnc(Cl)nc2NC2CCCCCC2)cc1
active: [3] -42.8% | [7] -45.6% | [9] -10.3%
inactive: [1] 59.7% | [2] 11.9% | [4] 47.4% | [5] 31.3% | [6] 39.4% | [8] 75.1% | [10] 21.8%

COc1cc2ccnc(C=O)c2cc1OC
inactive: [1] 69.8% | [2] 31.2% | [3] 58.8% | [4] 75.3% | [5] 67.6% | [6] 92% | [7] 96.5% | [8] 65.6% | [9] 83.2% | [10] 67.8%

COc1cc(C2C=C(c3ccc(Cl)cc3)N=C3SC(C)=CN32)cc(OC)c1OC (stereo not given)
inactive: [1] 99.9% | [2] 91.1% | [3] 88.7% | [4] 103% | [5] 92.6% | [6] 104% | [7] 82.2% | [8] 99.1% | [9] 101% | [10] 95%

Cc1[nH]nc2c(=S)[nH]c(=O)[nH]c12
inactive: [1] 106% | [2] 105% | [3] 88.2% | [4] 104% | [5] 107% | [6] 104% | [7] 91% | [8] 101% | [9] 90% | [10] 100%

O=C(NC1CCN(Cc2ccccc2)CC1)c1cc(-c2ccncc2)nc2ccc(Cl)cc12
inactive: [1] 33.2% | [2] 13.4% | [3] 56.9% | [4] 42.3% | [5] 37.8% | [6] 24.4% | [7] 14.6% | [8] 16.4% | [10] 16.1%
active: [9] -1.44%

COc1ccc(-c2nnc(COc3ccc(NC(=O)Nc4ccccc4)cc3F)o2)cc1
inactive: [1] 83.3% | [2] 71.8% | [3] 84.1% | [4] 74.8% | [5] 94.5% | [6] 78.6% | [7] 98.6% | [8] 86.4% | [9] 96.8% | [10] 89.8%

Fc1ccc(Nc2ccnc(N3CCN(c4ccnc5cc(Cl)ccc45)CC3)n2)cc1
inactive: [1] 77% | [2] 16% | [3] 52.9% | [4] 56% | [5] 66.7% | [6] 72.4% | [7] 39.6% | [8] 51.4% | [9] 61.1% | [10] 43.4%

CC(=O)/C(=C\c1ccc(Cl)cc1)c1ccccc1
active: [1] 0.722% | [2] 8.97% | [7] -6.11% | [8] -1.66% | [10] 1.53%
inactive: [3] 73.1% | [4] 19.4% | [5] 25.7% | [6] 23.9% | [9] 72.2%

COc1ccc(C2C=C(c3ccc(Cl)c(Cl)c3)N=C3SC(C)=CN32)cc1 (stereo not given)
inactive: [1] 100% | [2] 83.2% | [3] 90.2% | [4] 101% | [5] 83% | [6] 97.2% | [7] 87.3% | [8] 95.7% | [9] 109% | [10] 97.3%

COC(=O)[C@]12CC[C@@H](C)[C@H](C)[C@@H]1C1=CC[C@@H]3[C@@]4(C)C[C@@H](O)[C@H](O)[C@@](C)(CO)[C@@H]4[C@H](O)C[C@@]3(C)[C@]1(C)CC2
active: [1] -82.5% | [2] -31.7% | [3] -55.9% | [4] -66.3% | [5] -81.6% | [6] -31% | [7] -78.5% | [8] -58.4% | [9] -85.1% | [10] -71.3%

CCCCC(=O)N(c1ccc(Nc2c3ccccc3nc3cc([N+](=O)[O-])ccc23)cc1)S(C)(=O)=O
inactive: [1] 26.3% | [2] 64.3% | [3] 92.7% | [4] 84.6% | [5] 75.8% | [6] 53% | [7] 34.4% | [8] 79.8% | [9] 79.8% | [10] 92.9%

C/C(=N\NC(=S)N1CCCC1)c1ccccn1
active: [2] 7.97% | [3] -8.16% | [6] 9.48% | [7] -6.83% | [8] 4.96% | [9] -32.4% | [10] 6.19%
inactive: [1] 16.7% | [4] 27.9% | [5] 21.5%

CCOC(=O)CNC(=O)Nc1ccc(Oc2ccc(NC(=O)NCC(=O)OCC)cc2)cc1
inactive: [1] 112% | [2] 105% | [3] 102% | [4] 108% | [5] 91.6% | [6] 104% | [7] 93% | [8] 86.7% | [9] 96.2% | [10] 101%
